The source of these data is publication PMC11006913.

Assay in all cases: PBM; 200 nM protein, PBS
Common to all, as to details: dsDNA, one strand shown

In test [1] the target is PRRX1 (Homo sapiens, UniProt P54821 80-166, F113S).
Test [2] concerns the target PRRX1 (Homo sapiens, UniProt P54821 80-166).
Test [3] concerns the target T1, SIX6 (Homo sapiens, UniProt O95475 114-200, T165P).
T1 sequence: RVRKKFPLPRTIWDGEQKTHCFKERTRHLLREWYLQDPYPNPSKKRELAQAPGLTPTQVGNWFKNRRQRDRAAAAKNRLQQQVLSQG

The target in test [4] is T2, SIX6 (Homo sapiens, UniProt O95475 114-200, H141N).
T2 sequence: T1 sequence with H28N, P52T

Test [5] has as its target T3, SIX6 (Homo sapiens, UniProt O95475 114-200, T165A).
T3 sequence: T1 sequence with P52A

Test [6] concerns the target T4, SIX6 (Homo sapiens, UniProt O95475 114-200, T165G).
T4 sequence: T1 sequence with P52G

Test [7] has as its target T5, SIX6 (Homo sapiens, UniProt O95475 114-200, T139Q).
T5 sequence: T1 sequence with T26Q, P52T

In test [8] the target is T6, SIX6 (Homo sapiens, UniProt O95475 114-200).
T6 sequence: T1 sequence with P52T

In test [9] the target is T7, SIX6 (Homo sapiens, UniProt O95475 114-200, T165I).
T7 sequence: T1 sequence with P52I

In test [10] the target is T8, SIX6 (Homo sapiens, UniProt O95475 114-200, L167V).
T8 sequence: T1 sequence with P52T, L54V

Changes are numbered by the printed parent chain.

Sequence of PRRX1 (Homo sapiens, UniProt P54821 80-166, F113S) (P54821 80-166 F113S): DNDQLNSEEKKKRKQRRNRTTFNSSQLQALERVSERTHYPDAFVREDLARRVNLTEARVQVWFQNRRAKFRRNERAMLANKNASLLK
Sequence of PRRX1 (Homo sapiens, UniProt P54821 80-166) (P54821 80-166): as the sequence (P54821 80-166 F113S) above, with S34F counted along it

Consider GACTCTAA, for which the binding signal was 10.1 upbm affinity estimate (log intensity, higher = more binding, comparable within an allelic series) in [1] and 11.1 upbm affinity estimate (log intensity, higher = more binding, comparable within an allelic series) in test [2].
Turning to GCACGTCC, the binding signal was 9.49 upbm affinity estimate (log intensity, higher = more binding, comparable within an allelic series) in [1] and 9.27 upbm affinity estimate (log intensity, higher = more binding, comparable within an allelic series) in [2].
Consider CCCCTTGC, for which the binding signal in [1] was 9.32 upbm affinity estimate (log intensity, higher = more binding, comparable within an allelic series); in test [2], 9.53 upbm affinity estimate (log intensity, higher = more binding, comparable within an allelic series).
For CGGAGCGC, the binding signal was 9.18 upbm affinity estimate (log intensity, higher = more binding, comparable within an allelic series) in test [1] and 9.3 upbm affinity estimate (log intensity, higher = more binding, comparable within an allelic series) in test [2].
Regarding CCCAGGGA, the binding signal in test [1] is 9.4 upbm affinity estimate (log intensity, higher = more binding, comparable within an allelic series); in test [2], 9.28 upbm affinity estimate (log intensity, higher = more binding, comparable within an allelic series).
For CCGAACCC, the binding signal is 9.23 upbm affinity estimate (log intensity, higher = more binding, comparable within an allelic series) in [1] and 9.29 upbm affinity estimate (log intensity, higher = more binding, comparable within an allelic series) in [2].
Regarding ATTTTTAA, the binding signal in [1] is 10.4 upbm affinity estimate (log intensity, higher = more binding, comparable within an allelic series); in test [2] it was 12 upbm affinity estimate (log intensity, higher = more binding, comparable within an allelic series).
As for TTAACAAA, the binding signal in test [1] was 10.5 upbm affinity estimate (log intensity, higher = more binding, comparable within an allelic series); in test [2], 12.4 upbm affinity estimate (log intensity, higher = more binding, comparable within an allelic series).
With GAGGGATC, the binding signal in test [3] was 9.26 upbm affinity estimate (log intensity, higher = more binding, comparable within an allelic series).
The same measure, in the same setting: in the case of GGGGATCA it was 9.12 upbm affinity estimate (log intensity, higher = more binding, comparable within an allelic series).
The same measure, in the same setting: to ACCGGATC belongs 9.31 upbm affinity estimate (log intensity, higher = more binding, comparable within an allelic series); to CCGGATCA, 9.33 upbm affinity estimate (log intensity, higher = more binding, comparable within an allelic series).
On the same count and under the same terms, to CTGGATCC belongs 9.18 upbm affinity estimate (log intensity, higher = more binding, comparable within an allelic series); to AGATCCGC, 9.23 upbm affinity estimate (log intensity, higher = more binding, comparable within an allelic series); to GCGATCCC, 9.24 upbm affinity estimate (log intensity, higher = more binding, comparable within an allelic series).
Consider CCGGATCC, for which the binding signal in [3] is 9.14 upbm affinity estimate (log intensity, higher = more binding, comparable within an allelic series).
Still for that read-out and setting: in the case of GGATCGGA it was 9.23 upbm affinity estimate (log intensity, higher = more binding, comparable within an allelic series).
As to CTGATACA, the binding signal in test [4] is 11 upbm affinity estimate (log intensity, higher = more binding, comparable within an allelic series); in [5] it was 11 upbm affinity estimate (log intensity, higher = more binding, comparable within an allelic series).
Turning to CGTGATCC, the binding signal in test [3] was 9.16 upbm affinity estimate (log intensity, higher = more binding, comparable within an allelic series).
On the same count and under the same terms, to AGGGATCG belongs 9.2 upbm affinity estimate (log intensity, higher = more binding, comparable within an allelic series); to GATACGCC, 9.27 upbm affinity estimate (log intensity, higher = more binding, comparable within an allelic series).
Turning to AGGAGAGC, the binding signal was 9.35 upbm affinity estimate (log intensity, higher = more binding, comparable within an allelic series) in test [1] and 9.36 upbm affinity estimate (log intensity, higher = more binding, comparable within an allelic series) in test [2].
Consider GGATACCC, for which, in [3], the binding signal was 9.29 upbm affinity estimate (log intensity, higher = more binding, comparable within an allelic series).
On the same count and under the same terms, in the case of GGATCCCC it was 9.23 upbm affinity estimate (log intensity, higher = more binding, comparable within an allelic series); in that of GGATCCGA, 9.08 upbm affinity estimate (log intensity, higher = more binding, comparable within an allelic series).
Consider GGGATACC, for which, in test [3], the binding signal was 9.29 upbm affinity estimate (log intensity, higher = more binding, comparable within an allelic series).
For CATAACAC, the binding signal in [4] was 10 upbm affinity estimate (log intensity, higher = more binding, comparable within an allelic series); in test [6], 10.3 upbm affinity estimate (log intensity, higher = more binding, comparable within an allelic series); in test [7], 10.4 upbm affinity estimate (log intensity, higher = more binding, comparable within an allelic series); in [5] it was 10.1 upbm affinity estimate (log intensity, higher = more binding, comparable within an allelic series); in test [8], 10.1 upbm affinity estimate (log intensity, higher = more binding, comparable within an allelic series); in test [9], 10.1 upbm affinity estimate (log intensity, higher = more binding, comparable within an allelic series).
In the case of CGGATCAG, the binding signal in test [3] was 9.26 upbm affinity estimate (log intensity, higher = more binding, comparable within an allelic series).
Same read-out and setting: in the case of CGATCCGC it was 9.21 upbm affinity estimate (log intensity, higher = more binding, comparable within an allelic series).
For the sequence CGATACAC, the binding signal in [4] is 11.1 upbm affinity estimate (log intensity, higher = more binding, comparable within an allelic series); in [7] it was 11.2 upbm affinity estimate (log intensity, higher = more binding, comparable within an allelic series); in test [5], 11 upbm affinity estimate (log intensity, higher = more binding, comparable within an allelic series).
For AGGGGATC, the binding signal in test [3] is 9.22 upbm affinity estimate (log intensity, higher = more binding, comparable within an allelic series).
For the sequence CATATCAC, the binding signal is 11.1 upbm affinity estimate (log intensity, higher = more binding, comparable within an allelic series) in [4]; 11.1 upbm affinity estimate (log intensity, higher = more binding, comparable within an allelic series) in [6]; 11 upbm affinity estimate (log intensity, higher = more binding, comparable within an allelic series) in [5]; 10.9 upbm affinity estimate (log intensity, higher = more binding, comparable within an allelic series) in test [10].
